SKBR3 24h inh: SK-BR-3 proliferation inhibitors, primary screen, cell-based, human, 24 h; SK-BR-3 viability, CellTiter-Glo ATP luminescence; active compounds read low; viability, % at 10 µM; 0.47% of 41,000 active; AID 847, 2007;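 active = viability at or below the median of all test compounds minus 3 SD, in both replicates if run twice, cut at about 45% in these data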;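 also: 100% = median untreated cell wells and 0% = median positive control drug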
Hsp90 block: tumor Hsp90 inhibitors, primary screen, cell lysate, fluorescence polarization, NCI-N417 lysate. Cy3B-geldanamycin FP displacement. inhibition, % at 30 µM. Heat shock protein HSP 90-alpha (Homo sapiens), P07900. 0.35% of 64,000 active. AID 429, 2006;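 active = inhibition above 50%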;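 also: 0% = tracer plus lysate wells and 100% = tracer alone without lysate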
S1P1 ag-PAM: S1P1 agonists and agonism potentiators, primary screen, cell-based, primary and confirmation screens, CRE-bla reporter | Sphingosine 1-phosphate receptor 1 (Homo sapiens), P21453 | S1P1 CRE-bla cells, forskolin, beta-lactamase FRET, potentiator mode; S1P1 agonist co-added at EC20, 2 nM; 100% = saturating reference agonist, 0% = basal | activation, % at 9.5 µM | 0.57% of 56,000 active | AID 449, 2006;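 active = activation above a cutoff set at the mean activation of all tested compounds plus 3 SD, cut at about 54% in these data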;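 also: forskolin at 4 µM as EC80 and the EC20 agonist is SEW2871; 100% = SEW2871 at its EC100 plus forskolin at EC80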
BAP1 block: inhibitors of BAP1 deubiquitinase, primary screen, biochemical, Ub-AMC fluorescence, kinetic; activity remaining (% of control), % at 20 µM; 0.48% of 72,000 active; recombinant BAP1, Ub-AMC hydrolysis fluorescence kinetic; active compounds read low;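 active = activity remaining at or below 50% of control, provided the compound also passes the data quality filters; inactive = the rest, including low values that fail the filters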;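 also: 100% = DMSO wells rate and 0% = substrate alone blank rate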
HER2 expr 66K: inhibitors of Her2 protein expression, primary screen, SKBR-3 cells, AlphaScreen, 66K library; Receptor tyrosine-protein kinase erbB-2 (Homo sapiens), P04626; SKBR-3 HER2 protein level, 18-24 h; active compounds read low; HER2 level % of control, % at 10 µM; 0.69% of 65,000 active; AID 645, 2007;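 active = HER2 level under 5% of the carrier-only control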;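 also: 100% = DMSO carrier and 0% = 500 nM PU-H71 HSP90 inhibitor; lower value means stronger loss of Her2 protein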
TNAP act mid DEA: human TNAP enzyme activators, primary screen, biochemical, luminescent, intermediate phosphate acceptor level. Alkaline phosphatase, tissue-nonspecific isozyme (Homo sapiens), P05186. purified TNAP, CDP-star luminescence, 100 mM DEA, 30 min; active compounds read high; scale: 0 levamisole-inhibited, 1 vehicle-only enzyme. activation factor at 20 µM. 64,000 tested, under 10 active. AID 813, 2007;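 active = activation factor of at least 2 at 20 µM, relative to controls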
Target sequence (P05186 whole entry, looked up): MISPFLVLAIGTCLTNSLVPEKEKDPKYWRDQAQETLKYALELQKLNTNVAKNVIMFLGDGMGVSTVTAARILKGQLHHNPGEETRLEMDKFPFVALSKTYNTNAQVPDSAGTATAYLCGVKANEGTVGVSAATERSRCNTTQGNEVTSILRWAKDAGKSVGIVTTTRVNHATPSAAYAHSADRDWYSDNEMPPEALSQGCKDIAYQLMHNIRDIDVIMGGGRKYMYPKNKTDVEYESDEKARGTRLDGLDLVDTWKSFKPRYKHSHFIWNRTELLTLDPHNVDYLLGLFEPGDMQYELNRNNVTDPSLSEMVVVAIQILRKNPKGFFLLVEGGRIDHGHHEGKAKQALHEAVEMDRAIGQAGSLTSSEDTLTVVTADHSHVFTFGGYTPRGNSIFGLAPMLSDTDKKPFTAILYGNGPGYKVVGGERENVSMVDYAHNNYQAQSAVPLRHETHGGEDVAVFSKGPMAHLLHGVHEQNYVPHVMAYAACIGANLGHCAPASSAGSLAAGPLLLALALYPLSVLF
* = called active by the depositor; . = no result shown. Shown are actives, neighbours in structure and some others; about 1.9% of the full set was active somewhere.

SMILES | SKBR3 24h inh | Hsp90 block | S1P1 ag-PAM | BAP1 block | HER2 expr 66K | TNAP act mid DEA
O=C(CSc1nc2ccccc2o1)Nc1ccc(N2CCOCC2)c(Cl)c1 | 78.1 | -1.8 | 118.8* | 110.3 | 103.2 | 1
O=C(Nc1ccc(S(=O)(=O)NCc2ccco2)cc1)c1ccc2ccccc2n1 | . | -2.4 | 96.5* | . | 53.6 | 0.9
CC(C)(C)n1nc2c(c1NC(=O)c1ccco1)CS(=O)C2 (stereo unspecified) | 77.0 | -2.2 | -1.6 | 105.3 | 70.0 | 1
COc1ccc(S(=O)(=O)Nc2ccc3c(c2)OCO3)cc1OC | 95.9 | 50.9* | -2.7 | 105.4 | 88.5 | 0.9
Cc1c(C#N)c2ncn(CCCN(C)C)c(=O)c2n1-c1ccccc1 | 80.3 | 1.4 | -1.3 | 104.5 | 97.1 | 0.9
Cc1cc(Cl)c2c(c1)[C@]1(C(=O)N2)[C@@H]2C(=O)N(Cc3ccccc3)C(=O)[C@@H]2[C@@H]2CCCN21 | 92.5 | -9.6 | -6.6 | 100.1 | 58.8 | 1
CC(=O)N1CCc2cc(Br)cc(S(=O)(=O)N3CCCCCC3)c21 | 40.7* | -5.2 | 8.5 | 89.5 | 106.5 | 0.9
COCC(C)n1c(C)cc(C(=O)COC(=O)c2c(NC(C)=O)sc(C)c2C)c1C (stereo unspecified) | . | -3.3 | -12.7 | 112.8 | -11.0* | 0.9
COc1ccc(-c2nc(-c3ccc(Br)o3)no2)cc1OC | . | -2.0 | 82.4* | 93.6 | 75.0 | 0.9
O=C(O)CC1SC(=Nc2ccccc2)N(c2ccccc2)C1=O (stereo unspecified) | 84.2 | . | . | . | . | 0.9
Cc1nnc(C)n1N1C(=O)c2cccc3cccc(c23)C1=O | . | -1.0 | -9.3 | . | 108.1 | 0.9
CCN1CCN(C(=O)c2cn(CCOC)c(=O)c3c2c2ccccc2n3C)CC1 | 70.3 | -3.8 | 9.0 | 120.6 | 77.0 | 0.9
CC(C)CC1NC2(C(=O)N(C)c3ccccc32)C2C(=O)N(C(C)C)C(=O)C12 (stereo unspecified) | . | 2.5 | 5.6 | 84.7 | 86.3 | 0.8
O=C(/C=C/c1ccc(O)c(O)c1)OCCc1ccccc1 | . | 89.7* | . | 84.2 | . | .
CCn1c(=O)c2cc(C(=O)N3CCCC3)sc2c2ccccc21 | . | -2.7 | -16.4 | . | 94.6 | 1
CCCCC(CC)Cn1c2nc3ccccc3nc2c2c(=N)oc(C)nc21 (stereo unspecified) | 38.2* | -18.0 | . | . | 0.9* | 0.8
O=C(Cn1c(=O)oc2ccccc21)N1CCCCC1 | 101.6 | . | . | . | 89.2 | 1
Clc1ccc(-c2nc3nc4ccccc4nc3n2Cc2ccco2)cc1 | 81.5 | -0.4 | 80.3* | . | 85.6 | 0.9
Cc1ccc(C(C)C)c(OCc2nc(-c3nonc3N)no2)c1 | . | -3.4 | 92.0* | 75.0 | 95.6 | 0.9
CCc1ccccc1NC(=O)Cn1nnc(-c2cccs2)n1 | 72.5 | -0.3 | 3.5 | 100.0 | 102.1 | 1
CN(C)S(=O)(=O)c1cc(C(=O)NCCCn2ccc3ccccc32)ccc1Cl | . | -5.8 | 0.9 | 90.0 | 91.9 | 0.9
O=C(Nc1nc(-c2ccc(Cl)s2)cs1)c1cccc(C(F)(F)F)c1 | . | . | . | 62.0 | . | .
CC(C)(C)OC(=O)N[C@@H](Cc1ccccc1)c1nnc(SCC(=O)O)o1 | 70.9 | 0.0 | 10.0 | 102.0 | 64.7 | 1
COCCCNC(=O)CC(NS(=O)(=O)c1ccc(Cl)cc1)c1ccco1 (stereo unspecified) | . | -2.9 | 0.6 | 116.7 | 86.1 | 0.8
CCC(C)NC(=O)c1nn2c(c1Cl)NC(c1ccc(C)cc1)CC2C(F)(F)F (stereo unspecified) | . | . | . | 75.7 | . | .
O=C(CSc1nnc(-c2cccs2)o1)OCc1ccccc1 | 42.5* | 2.0 | 9.1 | 133.2 | 90.1 | 1

From PubChem BioAssay
